# Bcl-xL primary – Bcl-xL (human) inhibition; 320,000 tested, 0.7% active; inhibition, % at 10.9 µM; Q07817; GST-Bcl-xL / FITC-Bim BH3 peptide fluorescence polarization; AID 2129;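 active means inhibition above the mean of all tested compounds plus 3 SD, cutoff set per campaign, cut at about 30% in these data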;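 further: inhibitors lower millipolarization by displacing the labeled peptide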
# Keap1 Nrf2 FP – inhibitors of human Keap1-Nrf2 protein-protein interaction; inhibition, % at 9.4 µM; Q14145; Keap1 Kelch-Nrf2 peptide fluorescence polarization, 1536-well; 340,000 tested, 0.15% active; AID 504523; in the data active means inhibition above about 12%;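 further: human Keap1 Kelch domain with fluorescein labeled Nrf2 9mer peptide probe; higher means more block of Keap1 binding to Nrf2 peptide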
# C-LANA FP – inhibitors of KSHV LANA C-terminal domain DNA binding; MBP-C-LANA/FAM-LBS DNA binding, fluorescence polarization; inhibition, % at 9 µM; 340,000 tested, 0.078% active; AID 504423;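 active means highest replicate inhibition at or above 60% at 9 µM, even if other replicates fall short; inactive means all replicates below 60% inhibition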
# GLD-1 TGE inh – GLD-1-TGE RNA interaction inhibition (C. elegans) | purified GLD-1 + fluorescein TGE RNA, fluorescence polarization | inhibition, % at 5.96 µM | 320,000 tested, 0.44% active;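 active means percent inhibition above a per-plate cutoff, the plate mean of test compounds plus 3 SD, cut at about 30% in these data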
# MCL1-BIM inh – inhibitors of human MCL1 binding to BIM-BH3 peptide | Q07820 | GST-MCL1 / FITC-Bim-BH3 fluorescence polarization | inhibition, % at 10.9 µM | 320,000 tested, 0.68% active | AID 2057;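 active means inhibition above the mean inhibition of all tested compounds plus 3 SD, set per campaign, cut at about 40% in these data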;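 further: higher means more loss of mP so more displacement of Bim peptide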
# eLon inh – E. coli protease La inhibition; purified E. coli Lon protease, fluorescence polarization; AID 602123; 360,000 tested, 0.42% active; inhibition, % at 7.94 µM; in the data active means inhibition above about 13%, passing the limit was not always enough
# Target sequence (P0A9M0 whole entry, looked up): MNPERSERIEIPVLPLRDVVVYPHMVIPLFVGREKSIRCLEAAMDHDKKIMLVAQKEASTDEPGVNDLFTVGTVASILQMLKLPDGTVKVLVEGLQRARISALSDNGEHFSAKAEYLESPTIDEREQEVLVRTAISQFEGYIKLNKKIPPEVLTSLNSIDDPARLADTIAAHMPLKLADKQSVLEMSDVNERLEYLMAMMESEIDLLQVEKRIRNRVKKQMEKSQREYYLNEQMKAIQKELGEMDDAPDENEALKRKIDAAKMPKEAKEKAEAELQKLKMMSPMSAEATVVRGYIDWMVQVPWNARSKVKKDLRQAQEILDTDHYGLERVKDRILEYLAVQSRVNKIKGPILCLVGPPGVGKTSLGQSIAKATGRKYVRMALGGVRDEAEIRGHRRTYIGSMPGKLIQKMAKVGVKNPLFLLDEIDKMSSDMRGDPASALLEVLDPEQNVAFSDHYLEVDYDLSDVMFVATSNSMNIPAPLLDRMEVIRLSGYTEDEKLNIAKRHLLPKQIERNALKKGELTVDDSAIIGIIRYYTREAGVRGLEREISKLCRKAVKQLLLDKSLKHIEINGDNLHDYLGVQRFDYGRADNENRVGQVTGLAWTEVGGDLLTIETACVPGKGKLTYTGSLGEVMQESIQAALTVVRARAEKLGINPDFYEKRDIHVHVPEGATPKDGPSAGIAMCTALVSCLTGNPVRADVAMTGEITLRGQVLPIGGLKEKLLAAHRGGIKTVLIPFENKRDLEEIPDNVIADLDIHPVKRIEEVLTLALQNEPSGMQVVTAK
# BCLXL inh confirm – counter-screen for MCL1 inhibitors: confirmation of human Bcl-xL inhibitors. shares compounds with MCL1-BIM inh. GST-Bcl-xL / FITC-Bim BH3 peptide FP binding. inhibition, % at 10.9 µM. 1,700 tested, 54% active. AID 2166;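 active means inhibition above a cutoff equal to the mean inhibition of all tested compounds plus 3 SD, cut at about 30% in these data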
# MCL1 inh confirm – MCL1-BIM-BH3 interaction inhibition, confirmation | shares compounds with MCL1-BIM inh | GST-MCL1 / FITC-Bim-BH3 fluorescence polarization | inhibition, % at 10.9 µM | 1,700 tested, 61% active | AID 2168;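 active means inhibition above the average of all tested compounds plus 3 SD, cut at about 40% in these data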
# Numbers stand for hits; – = inactive; · = no result given; + = active, no number. Only some compounds are listed: those with a hit (about 1.3% of all), similar ones and a draw of the others.
SMILES,Bcl-xL primary,Keap1 Nrf2 FP,C-LANA FP,GLD-1 TGE inh,MCL1-BIM inh,eLon inh,BCLXL inh confirm,MCL1 inh confirm
O=C(NC1CCCC1)c1ccc2nc(-c3ccco3)c(-c3ccco3)nc2c1,41,–,–,–,64,–,40,76
CC(C)c1ccccc1NC(=S)N(C)C,–,–,–,–,–,–,·,·
CCN1CCc2c(sc(NC(=S)NC(=O)c3ccc(Cl)cc3)c2C(N)=O)C1,–,–,–,–,–,–,·,·
O=C(NC(c1ccc(-c2ccccc2)cc1)c1cnccn1)C1CCN(Cc2cccc(C(F)(F)F)c2)CC1 (stereo unspecified),·,·,·,·,·,–,·,·
CC(C)Oc1ccc(CN2CCC2(C)C(=O)NCc2cccc3ccccc23)cc1 (stereo unspecified),·,·,·,·,·,–,·,·
Oc1ccc(N=C/C=C/c2ccc(Br)cc2)cc1-c1nc2ccccc2s1,46,·,·,–,48,·,–,–
O=C(O)c1ccc(N=Nc2c(O)ccc3ncccc23)cc1,–,–,–,–,50.6,–,40.4,58.9
O=C(Nc1ccc(N2CCN(C(=O)c3ccccc3)CC2)cc1)c1cccs1,–,–,–,–,–,–,·,·
CC(C)NC(=O)C1(C)CCN1C(=O)c1ccccc1 (stereo unspecified),·,·,·,·,·,–,·,·
O=C1c2cccc3c([N+](=O)[O-])ccc(c23)C(=O)N1c1ccc(Cl)cn1,120,–,–,103,139,65,82,105
CC(C)NC(=O)CN1C(=O)c2ccccc2S1(=O)=O,–,–,–,–,+,–,–,–
Cc1c(Cl)cccc1NS(=O)(=O)c1ccc2c(c1)C1C=CCC1C(c1ccc(C(=O)O)cc1)N2 (stereo unspecified),38.8,–,110.8,–,61.1,–,–,73.9
O=C(CN1CCN(S(=O)(=O)c2ccc(F)cc2)CC1)Nc1ccc(F)cc1F,–,–,–,–,174,–,–,–
CN(C)c1ccc(-c2ccnc3c2CC(C)(C(=O)NCC2CCOCC2)O3)cc1 (stereo unspecified),·,·,·,·,·,–,·,·
COc1cccc2c(N/N=C/c3ccc(O)c(O)c3)cc(C)nc12,–,–,–,–,41,–,51,73
CCCN1C(=O)/C(=C\C=C2\N(CC)c3ccccc3C2(C)C)SC1=S,·,–,–,·,·,–,·,·
CCn1nc(C)c(/C=C2\CCCC3=C2OC(N)=C(C#N)C3c2c(C)nn(CC)c2C)c1C (stereo unspecified),76,·,·,53,72,·,70,85
O=C(CCc1ccccc1)Oc1ccccc1[N+](=O)[O-],–,·,·,–,73,·,–,–
CN(C)c1ccc(NC2=C(Cl)C(=O)c3ccccc3C2=O)cc1,–,–,–,–,41,–,32,–
Oc1cccc(O)c1O,–,·,·,–,62.7,·,–,41.8
CCOc1ccc(/C=N/NC(=O)CN2CCCCC2)cc1OCC,–,–,–,–,–,–,·,·
CCOc1ccc(S(=O)(=O)N2CCC(C(=O)NCC3CCCO3)CC2)cc1C (stereo unspecified),–,–,–,–,–,–,·,·
CCOC(=O)c1ccc(NC(=O)N2C3CCCC2CC(NC(C)=O)C3)cc1 (stereo unspecified),–,–,–,–,–,–,·,·
CCC1(C)Cc2c(sc3nc(SC)[nH]c(=S)c23)CO1 (stereo unspecified),50,·,·,32,57,·,–,–
COc1ccc(N=Nc2[nH]c3ccc(C)cc3c2O)cc1,–,–,–,–,–,–,·,·
SMILES,Bcl-xL primary,Keap1 Nrf2 FP,C-LANA FP,GLD-1 TGE inh,MCL1-BIM inh,eLon inh,BCLXL inh confirm,MCL1 inh confirm
O=C(C[C@@H]1C[C@@H]2c3cc(NC(=O)C4CCC4)ccc3O[C@@H]2[C@@H](CO)O1)NCc1ccc(Cl)cc1,·,·,·,·,·,–,·,·
COc1ccc(NS(=O)(=O)c2ccc3c(c2)[C@H]2C=CC[C@H]2[C@@H](c2ccc(C(=O)O)cc2)N3)cc1,–,–,113.0,–,54.3,–,–,–
COc1cc(NC(=O)COC(=O)/C=C/c2c(C)nn(-c3ccc(F)cc3)c2Cl)cc(OC)c1,–,–,–,–,–,–,·,·
Cc1c(-c2ccc(O)cc2)nc2nc(-c3ccccc3)c(-c3ccccc3)nn12,118.2,·,·,–,112.2,·,43.9,54.0
CC1CCN(c2ccc3c(c2)S(=O)(=O)c2cccc(C(=O)NCc4cccc(F)c4)c2C3=O)CC1,–,–,–,162,68,–,–,–
Cc1ccc(C(=O)N/C(=C/c2ccco2)C(=O)Nc2cccc(C(=O)O)c2)cc1,–,·,·,–,–,·,·,·
Cc1nc2cc(C(=O)O)ccc2n1C1CCCCC1,–,–,–,–,–,–,·,·
O=C(NCCS(=O)(=O)N1CCN(c2ccc(F)cc2)CC1)c1ccco1,–,–,–,–,–,–,·,·
CCOC(=O)C1Nc2ccc(C(=O)O)cc2C2C=CCC12 (stereo unspecified),36.8,–,–,–,89.1,–,32.3,48.4
CCC(=O)c1cccc(-c2ccccc2)c1CC,·,–,·,·,·,–,·,·
O=C1C2CC=C(Cl)CC2C(=O)N1CCCCCCN1C(=O)C2CC=C(Cl)CC2C1=O (stereo unspecified),–,–,–,–,40,–,33,55
COC(=O)\C(C(C)=O)=C(/C=C/C=C/C=C/N(C)C)N(C)C,–,–,–,–,50,–,–,–
CC(c1nc2ccccc2c(=O)[nH]1)N(C)c1ccc2ccccc2c1 (stereo unspecified),74.2,–,–,77.8,86.5,–,–,–
O=S(=O)(c1cccs1)N1CN(Cc2ccco2)c2nc3ccccc3nc21,156,–,–,140,172,–,–,–
CCCCCC#CCC#CCC#CCC#CCCCC(=O)O,–,·,·,–,96,·,–,86
O=C(CNC(=O)c1ccccc1Br)N/N=C\c1cc([N+](=O)[O-])cc(Br)c1O,–,–,–,–,42.0,–,–,–
CC1(C)Cc2cccc(OCC(=O)NCCc3ccc(S(N)(=O)=O)cc3)c2O1,35,–,–,–,195,–,–,–
CC1(OC(=O)C2CCCC2)C(=O)C=C2C=C(c3ccsc3)N(CCc3ccccn3)C=C2C1=O (stereo unspecified),48,–,–,37,56,19,–,–
CCN(C(=O)C(C)N1C(=O)/C(=C/c2ccco2)SC1=S)C1CCS(=O)(=O)C1 (stereo unspecified),33.0,–,–,–,58.8,–,–,56.5
N#CC1=C(N)n2c(s/c(=C\c3ccco3)c2=O)=C(C#N)C1c1ccco1 (stereo unspecified),44,–,–,–,55,–,104,150

# Source: PubChem BioAssay (several laboratories)
